ROMK primary: human ROMK K+ channel modulation, primary screen | Tet-inducible ROMK, thallium flux fluorescence; actives lie on both sides | AID 1918 | 130,000 compounds, 2% hits | B-score at 10 µM;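 active means signal ratio slope over the read window, or its plate-corrected B-score, at least 3 SD from the plate mean, either direction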;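 further: B-score of the F/F0 ratio slope over 7 to 12 s after thallium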
INS promoter inh: TRM-6 insulin promoter activity inhibition; TRM-6 cells (human fetal islet line), insulin promoter-eGFP reporter, imaging; reporter expression induced with tamoxifen; inhibition, % at 2 µM; 130,000 compounds, 0.9% hits; AID 1273;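 active means inhibition above the mean plus 3 SD, with well images judged a real hit on visual review, cut at about 60% in these data, passing the limit was not always enough; inconclusive means inhibition over the cutoff but images rejected on review; inactive means inhibition not above the cutoff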
KCC2 mod: modulators of human KCC2 chloride dependent transport | Q9H2X9 | KCC2 cells, thallium flux FluoZin-2 fluorescence | B-score of Tl+ flux slope (higher = more flux/activation; lower = inhibition) at 10 µM | 190,000 compounds, 2.2% hits;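 active means thallium flux slope and its plate-corrected score both differing from the plate sample mean at a set confidence after two filtering rounds, in either direction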;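 further: slope of fluorescence scaled to starting intensity during 10 to 20 s after thallium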
Lmaj promast: Leishmania major promastigote growth inhibition; inhibition, % at 10 µM; 200,000 compounds, 9% hits; Leishmania major promastigotes, resazurin fluorescence viability; in the data active means inhibition above about 50%;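 further: promastigotes grown with compound for 44 hours at 28 °C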
Insulin prom up: MIN6 insulin promoter up-regulation; AID 1625; 190,000 compounds, 0.3% hits; MIN6 insulin promoter-GFP reporter, high-content imaging; stronger effect = higher value; z-score at 5 µM;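 active means z-score above 3 at 5 µM with at least 500 cells counted in the well; inconclusive means wells under 500 cells, flagged as cytotoxic or low count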
WT yeast gro inh: growth inhibition of WT yeast, mitochondrial fusion screen | mitochondrial fusion phenotypic screen, WT strain | inhibition, % at 10 µM | 190,000 compounds, 2.1% hits; in the data active means inhibition above about 58%; tested in S. cerevisiae
Lmaj promast 1uM: inhibitors of Leishmania major promastigote growth, repeat at 1 uM. shares compounds with Lmaj promast. L. major promastigote growth, resazurin fluorescence, 48 h. inhibition, % at 1 µM. 1,100 compounds, 13% hits. AID 1258;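 active means inhibition above about 50% in both repeat tests, limit read from the data; inconclusive means one repeat under the set limit, the other over it; inactive means both repeats under the set limit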
Hits are given with their value; – = inactive; ? = inconclusive; · = no result given; ! = a repeat was not active. Most compounds without a hit are left out; they make up all but 12% or so of the library.

SMILES	ROMK primary	INS promoter inh	KCC2 mod	Lmaj promast	Insulin prom up	WT yeast gro inh	Lmaj promast 1uM
Cc1ccccc1C(=O)Oc1ccc(Sc2ccc(O)cc2)cc1	·	–	–	54.3	–	86.5	–
CC(=O)Nc1ccc(S(=O)(=O)Nc2nnc(C(C)C)s2)cc1	–	–	·	–	–	–	·
O=C1c2ccccc2-c2onc3ccc(Oc4ccccc4)c1c23	–	–	–	100	–	–	–
COCCn1nnnc1C(c1ccc(O)c(OC)c1)N1CCc2ccccc2C1 (stereo not given)	–	·	–	–	–	–	·
Cn1nc(C(C)(C)C)cc1NC(=O)Nc1ccc(Cl)cc1	·	·	–	·	–	·	·
CC(=O)Oc1c(C)cc(O)c2ccccc12	–	–	–	82	–	–	–
CN1c2cccc3cccc(c23)N(C)C1(C)C	–	–	–	99	·	–	–
N#CC1=C(N)OC2=C(C(=O)CCC2)C12C(=O)N1CCCc3cccc2c31 (stereo not given)	–	–	–	60	–	–	–
CCOC(=O)COc1ccc(/C=C2/SC(=Nc3ccccc3)N(Cc3cccnc3)C2=O)cc1OC	–	–	–	59.6	–	–	–
Cc1ccc(N(CC(O)CON=C2c3ccccc3-c3ccccc32)S(C)(=O)=O)cc1 (stereo not given)	–	–	·	100	–	–	?
O=C1c2ccccc2C(=O)N1CCc1nc(-c2ccncc2)no1	·	–	·	–	–	–	·
CC1=C(C(=O)Nc2ccccc2)C(c2ccc3c(c2)OCO3)C2=C(CCCC2=O)N1 (stereo not given)	·	–	–	–	–	–	·
COc1ccc(NC(=O)Nc2cccc([N+](=O)[O-])c2)cc1Cl	·	·	–	98.2	–	79.2	–
O=C(O)CCC(=O)N1CC=C(c2ccccc2)CC1	–	–	–	63	–	–	–
Cc1ccc(C(CCN)c2ccco2)cc1 (stereo not given)	–	–	–	98	–	–	–
NC(=S)N=Nc1c(O)[nH]c2ccccc12	–	–	–	–	–	–	·
CNC(=S)/N=C/NOCc1ccc(Cl)cc1Cl	–	–	–	58	–	62	–
CCCCn1nc2cc(C(=O)NCC34CC5CC(CC(C5)C3)C4)ccc2c1OCC	·	–	–	–	–	–	·
CCOC(=O)c1ccc2c(c1)nc(C1CCN(S(=O)(=O)c3cccs3)CC1)n2CC	·	·	–	100.0	–	–	–
O=c1c2ccccc2sn1-c1ccccc1	–	–	–	99.8	–	–	–
COc1ccc(C(=O)NCC2OCCc3ccccc32)c(O)c1 (stereo not given)	–	–	–	53	–	–	–
N/C(=N\OC(=O)CCC1CCCCC1)c1ccc([N+](=O)[O-])cc1	–	–	–	76	–	–	–
COCCNC(=O)/C(C#N)=C/c1ccc(O)cc1	·	·	–	·	–	·	·
CC(c1ccco1)N(C(=O)c1ccccc1NS(=O)(=O)c1cccc([N+](=O)[O-])c1)c1ccccn1 (stereo not given)	–	–	–	–	–	–	·
COc1ccc(CCNC(=S)Nc2cccc(C)c2C)cc1	·	–	–	–	–	–	·
SMILES	ROMK primary	INS promoter inh	KCC2 mod	Lmaj promast	Insulin prom up	WT yeast gro inh	Lmaj promast 1uM
CCC(C)[C@H](NC(=O)NCCCn1ccnc1)C(=O)OC (stereo not given in full)	–	–	–	52.3	–	–	–
O=C(NCc1cccnc1)C1c2ccccc2C(=O)N1C1CCCCCCC1 (stereo not given)	–	–	·	–	–	–	·
O=C(c1cn(-c2ccccc2)nc1-c1ccc(Cl)s1)N1CCOCC1	–	–	–	64	–	–	–
Cc1cc(C(c2nnnn2Cc2ccccc2)N2CCOCC2)c(C)n1-c1ccc2c(c1)OCO2 (stereo not given)	·	–	–	60.7	·	–	–
COc1ccc(CN2C(=O)c3ccccc3C2=O)cc1C(=O)Nc1ccccc1N1CCOCC1	–	·	–	–	–	–	·
O=C(CNC(=S)N(Cc1ccccc1)Cc1cccnc1)NC1CCCCC1	–	·	–	–	·	–	·
c1cnc2c(c1)ccc1cccnc12	–	–	–	100.4	–	–	52.5!
COC(=O)C1=C(C(=O)OC)SC2(S1)C(C(=O)OC)=C(C(=O)OC)SC1=C2c2cccc(C)c2NC1(C)C	·	–	–	100.3	–	–	–
COc1ccc(CNCCC(c2ccc(OC(C)C)cc2)C(C)C)cc1OC (stereo not given)	–	·	·	98	–	–	–
COC(=O)C1=C(N)N(c2ccc(F)cc2)C2=C(C(=O)CCC2)C1c1ccc2c(c1)OCO2 (stereo not given)	·	·	–	72	–	–	–
CCOC(=O)c1oc2cccc(OCC(O)CNC(C)C)c2c1C (stereo not given)	–	–	·	101	–	69	–
c1ccc2c(c1)CCOC2CNCCCN1CCCCC1 (stereo not given)	–	–	·	56.2	–	–	–
COC(c1ccccc1)c1nnc(CCC(=O)N(C)CCOc2ccccc2)o1 (stereo not given)	–	·	–	–	–	–	·
CC(C)C1C(C#N)=C(N)Oc2n[nH]c(-c3cccs3)c21 (stereo not given)	·	·	–	–	–	–	·
O=C(Nc1cnn(Cc2ccc(F)cc2)c1)c1cnccn1	–	–	–	–	–	–	·
CC1(C)CC(N2CN(C3CCCCC3)CC2=O)CC(C)(C)N1	·	·	–	–	–	–	·
Cc1ccccc1N=C1Nc2ccccc2CS1	·	·	–	51.0	–	–	–
CCOCCCNCc1ccc(OC)cc1	–	–	–	–	·	–	·
Cc1ccc(N(CC(O)Cn2c3ccccc3c3ccccc32)S(C)(=O)=O)cc1 (stereo not given)	–	–	–	–	·	–	·
ClC(Br)=C(n1cnc2ccccc21)n1cnc2ccccc21	–	–	–	100	–	–	–
Cc1c(Br)c([N+](=O)[O-])nn1CCCC(=O)Nc1sc2c(c1C#N)CCC2	–	–	–	82.1	–	–	–
Cc1cc(C)c2c(CC(=O)N(CCC#N)Cc3cccnc3)coc2c1	·	–	–	81	–	–	–
O=C(c1ccc([N+](=O)[O-])cc1)N1CCSC1c1ccc(Br)cc1 (stereo not given)	·	–	–	–	–	–	·
CC(=O)N(Cc1cc(=O)[nH]c2ccccc12)c1ccccc1	·	–	·	–	–	–	·
COc1ccc(OC)c2[nH]c(=O)c(CCNC(=O)c3ccc(S(=O)(=O)N4CCCC4)cc3)cc12	·	–	–	67.1	–	–	–
S=c1[nH]ccn1-c1cccc(Cl)c1	·	–	–	59	–	–	–
O=C(CCS(=O)(=O)Cc1ccccc1)N1CCN(c2ccc([N+](=O)[O-])cc2)CC1	–	·	–	–	–	–	·
CCOC(=O)c1c(-c2ccccc2)nc2c(C)cccn12	·	–	–	–	·	–	·
O=C1C=C(N(CCO)Cc2ccccc2)c2ccccc2C1=O	–	–	–	95.5	–	–	–
Cc1[nH]c2ccccc2c1/C=N/NC(=S)NCc1ccccc1	–	·	–	–	–	–	·

Source: PubChem
